Legend:
Settings in all cases: concentration: 1 μM, replicates: in singlicate; n = 1
JNK2 = system: T1, JNK2
T1 construct: gene MAPK9

JNK3 = system: T2, JNK3
T2 construct: gene MAPK10

KIT-autoinhibited = system: KIT-autoinhibited
KIT = system: KIT
LATS1 = system: LATS1
LATS2 = system: LATS2
LCK = system: LCK
LIMK1 = system: LIMK1
LIMK2 = system: LIMK2
LKB1 = system: T3, LKB1
T3 construct: gene STK11
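Also: KINOMEscan kinase panel screen.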

SMILES	%Inh (JNK2) [%]	%Inh (JNK3) [%]	%Inh (KIT-autoinhibited) [%]	%Inh (KIT) [%]	%Inh (LATS1) [%]	%Inh (LATS2) [%]	%Inh (LCK) [%]	%Inh (LIMK1) [%]	%Inh (LIMK2) [%]	%Inh (LKB1) [%]
COC(=O)c1c(-c2ccccc2)c2cc(Br)ccc2c(=O)n1Cc1ccc(S(C)(=O)=O)cc1	98.8	98.6	6	54	31	30	0	0	0	0
Nc1n[nH]c2ncc(-c3ccccc3)cc12 [SB-517081]	14	5	13	83	0	0	7	0	9	0
Cc1nnc(-c2ccc(C)c(-c3ccc(C(=O)O)cc3)c2)o1 [GW608005]	0	0	0	0	0	0	0	4	0	5
COc1cc2nccc(Nc3ccc(OCc4ccc(NC(C)=O)cc4)cc3)c2cc1OC.Cl [GW440135]	0	0	12	100	0	0	22	0	0	0
COC(=O)c1c(-c2ccccc2)c2cc(Br)ccc2c(=O)n1Cc1ccc(NC(=O)CCC(=O)O)cc1	99.1	99.3	1	38	27	17	0	0	0	6
CCC(=O)c1c(-c2ccccc2)c2cc(Cl)ccc2c(=O)n1Cc1cc(S(C)(=O)=O)n(CC(F)F)n1	99.4	99.4	0	5	0	0	0	0	0	0
COc1cccc(C2=C(N(C)c3ccccc3)C(=O)NC2=O)c1 [SB-334865]	14	0	0	0	3	0	16	0	0	0
CCC(=O)c1c(-c2ccccc2)c2cc(Cl)ccc2c(=O)n1Cc1cc(S(C)(=O)=O)n(CCC(C)(C)O)n1	99.9	99.9	0	11	31	17	13	0	16	3
COc1ccc(-c2coc3ccc(-c4nnc(SCc5cccc(C#N)c5)o4)cc23)cc1	17	14	1	21	29	11	11	26	0	0
O=c1cc(N2CCOCC2)nc2n(Cc3ccc(F)c(Cl)c3)ccn12 [GSK2297099]	8	5	0	9	4	0	0	7	6	0
COC(=O)c1c(-c2ccccc2)c2cc(C)ccc2c(=O)n1Cc1ccccc1	32	48	0	75	0	0	0	5	0	0
COc1ccc(Nc2nccc(N3CCC(NS(=O)(=O)c4ccc(NC(C)=O)cc4)C3)n2)cc1 (centres unmarked) [GSK1379729]	0	0	0	9	0	0	23	14	10	0
COc1cc(OC)cc(-c2cc3cnc(N)nc3nc2NC(=O)NC(C)(C)C)c1	0	0	0	0	0	34	0	0	0	0
COc1cc2nccc(Nc3cccc(Oc4ccccc4)c3)c2cc1OC.Cl [GW284543]	31	0	0	15	10	0	51	0	0	0
CCS(=O)c1ccc(-c2coc3ccc(-c4nnc(C)o4)cc23)cc1 (centres unmarked)	24	18	0	5	18	0	5	0	0	29
Cc1nn2c(=O)cc(N3CCOCC3)nc2n1Cc1cccc(Cl)c1Cl [GSK2342769]	15	5	0	10	0	0	5	0	0	0
Cc1c(Cn2c(C)nn3c(=O)cc(N4CCO[C@H](C)C4)nc23)cccc1C(F)(F)F [GSK2373690]	27	17	0	13	0	0	15	5	0	0
Cc1cc(Nc2nc(-c3cccc(C)n3)nc3ccccc23)ccn1 [GW872411]	14	0	2	0	0	0	0	0	0	0
COc1ccc(CNC(=O)NC2CCN(c3ccnc(Nc4ccc(F)cc4)n3)C2)cc1 (centres unmarked) [GSK1379706]	9	13	3	39	22	27	16	0	29	13
CCn1c(-c2nonc2N)nc2ccccc21 [SB-693162/GW549034]	57	62	26	0	0	82	12	0	0	0
O=C(Nc1ccc2c(c1)OCO2)NC1CCN(c2ccnc(NCc3ccc(F)cc3)n2)CC1 [GSK1379859]	0	0	0	2	0	0	14	0	21	6

SMILES	%Inh (JNK2) [%]	%Inh (JNK3) [%]	%Inh (KIT-autoinhibited) [%]	%Inh (KIT) [%]	%Inh (LATS1) [%]	%Inh (LATS2) [%]	%Inh (LCK) [%]	%Inh (LIMK1) [%]	%Inh (LIMK2) [%]	%Inh (LKB1) [%]
O=C(Nc1n[nH]c2nc(-c3ccccc3)c(Cl)cc12)C1CC1 [SB-734909]	32	29	0	51	0	24	3	9	12	37
Nc1ncnc2c1ncn2-c1cccc(F)c1 [SKF-97560]	18	36	25	39	0	42	20	20	22	4
Nc1n[nH]c2nnc(-c3ccccc3)c(-c3ccccc3)c12 [GW554060]	23	15	0	18	0	4	14	6	11	0
Cc1cccc(-c2nc(Nc3ccc4c(cnn4C)c3)c3ccccc3n2)n1 [GW876731]	60	28	0	7	0	0	0	0	0	48
Cn1c(=O)c(F)c(Nc2ccc(I)cc2F)c2c(=O)n(OC[C@H](O)CO)cnc21	0	0	0	7	18	0	1	14	26	0
COc1cc2ncn(-c3cc(OCc4ccncc4)c(C(N)=O)s3)c2cc1OC [GSK336313]	12	1	0	18	0	8	30	2	18	0
CN1C(=O)C(Nc2cc(Cl)c(O)c(Cl)c2)=C(c2ccc(Cl)cc2)C1=O [SB-404321]	19	15	26	0	0	0	0	0	0	32
Cc1ccc(-c2ccc3c(ccc4sc5c(c43)NC[C@@H](C)N=C5N(C)C)n2)cn1	0	0	0	0	0	18	0	0	0	0
CCC(=O)c1c(-c2ccccc2)c2cc(Cl)ccc2c(=O)n1Cc1cc(C(=O)NC2CC2)n(C)n1	100	99.8	0	58	19	1	0	0	0	9
Cl.NS(=O)(=O)c1cccc(Nc2cc(-c3ccc(F)cc3)n[nH]2)c1 [GW824645]	1	0	35	90	0	0	0	0	0	25
CCc1ccc(-c2ccc3c(c2)-c2nn(C)cc2S(=O)(=O)N3C)cc1	0	0	53	0	0	0	17	0	0	21
Nc1nc(N)c2nc(-c3ccccc3)[nH]c2n1 [SKF-12778]	14	8	5	21	0	0	19	0	3	0
COc1cc(Nc2ccnc3ccc(C(F)(F)F)cc23)cc(OC)c1OC [GW577382]	48	29	0	19	0	0	68	18	0	0
CCCNC(=O)Nc1ccc(Oc2ncnc3ccn(C)c23)cc1	3	0	3	89	44	11	0	0	0	9
COc1cc(Nc2nccc(N3CCC(NC(=O)C(C)c4ccc(Cl)cc4)C3)n2)cc(OC)c1OC (centres unmarked) [GSK1379757]	6	0	0	2	0	1	8	1	22	7
COc1ccc(-n2cnc3c(N)ncnc32)cc1 [SKF-97236]	0	0	2	94.2	25	34	31	2	0	0
COc1cccc(-n2cnc3c(N)ncnc32)c1 [SKF-97416]	27	8	23	12	8	1	10	0	7	60
COc1cc(Nc2nccc(N3CCC(NC(=O)C4COc5ccccc5O4)C3)n2)cc(OC)c1OC (centres unmarked) [GSK1379761]	22	7	0	22	3	0	31	0	4	27
CCS(=O)(=O)c1ccc(OC)c(Nc2ncc(-c3ccc(F)cc3)o2)c1.Cl [GW591947]	21	0	0	17	0	0	13	0	0	0
Cc1ccc(Oc2ccc(Nc3ncnc4cc[nH]c34)cc2C)cn1	44	57	12	16	26	44	3	4	0	11

Reference: article PMC5540273 (PLoS ONE, 2017)
